An excerpt weighted towards active compounds, which were near 5.6% of everything screened.
PHOSPHO1 inh – PHOSPHO1 (human) inhibition. recombinant PHOSPHO1, absorbance phosphatase assay. Q8TCT1. inhibition, % at 13.3 µM. AID 1565. 290,000 compounds, 1.1% hits; in the data active = inhibition above about 60%
Target sequence (Q8TCT1 whole entry, looked up): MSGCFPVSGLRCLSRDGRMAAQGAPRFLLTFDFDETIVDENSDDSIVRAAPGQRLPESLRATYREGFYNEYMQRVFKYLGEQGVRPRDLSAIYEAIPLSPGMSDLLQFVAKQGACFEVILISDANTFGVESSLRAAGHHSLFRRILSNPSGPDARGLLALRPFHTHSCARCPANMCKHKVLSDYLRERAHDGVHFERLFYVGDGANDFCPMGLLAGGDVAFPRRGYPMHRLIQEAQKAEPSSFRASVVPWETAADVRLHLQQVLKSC
ALR H2O2 inh – blocks human ALR sulfhydryl oxidase activity; 290,000 compounds, 3.8% hits; inhibition, % (test concentration not listed); P55789; purified ALR, DTT oxidation, H2O2 HRP-luminol luminescence;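 active = mean replicate inhibition above about 79%, with every replicate also reaching it, limit read from the data; inconclusive = only one of the two criteria met; inactive = mean below limit and not every replicate reaching it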
Target sequence (P55789 whole entry, looked up): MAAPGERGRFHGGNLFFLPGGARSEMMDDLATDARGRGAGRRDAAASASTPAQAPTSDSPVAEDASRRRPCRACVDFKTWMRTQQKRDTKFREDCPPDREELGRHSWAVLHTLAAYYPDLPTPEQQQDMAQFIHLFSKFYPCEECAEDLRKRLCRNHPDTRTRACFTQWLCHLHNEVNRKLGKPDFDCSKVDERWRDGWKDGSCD
Cardio protect – protects H9c2 cardiomyocytes from peroxide injury | 360,000 compounds, 0.63% hits | H2O2 injury protection, ATPLite, 2 h | protection from H2O2 cell death, % at 20 µM | AID 588492;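 active = compounds giving at least 50% protection of heart cells from peroxide-induced death in the single-dose screen, raw or plate-pattern-corrected value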
PfGluPho inh – PfG6PD (Plasmodium falciparum) enzyme inhibition; inhibition, % at 20 µM; PfGluPho enzyme, NADPH resazurin-diaphorase fluorescence; 350,000 compounds, 0.78% hits; AID 504690;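 active = inhibition reaching at least a set limit at 20 µM in the primary screen, cut at about 59% in these data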
M18AAP inhibitor – blocks P. falciparum M18 aspartyl aminopeptidase; recombinant PfM18AAP, H-Glu-NHMec fluorogenic cleavage; inhibition, % at 7.35 µM; 290,000 compounds, 1.2% hits;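 active = inhibition above the campaign mean inhibition over all tested compounds plus 3 SD, cut at about 28% in these data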
Large screens that a line does not name were inactive.

O=C(CCS(=O)(=O)c1ccccc1)Nc1nc(-c2ccccn2)cs1	Cardio protect 51.4 (no result: PHOSPHO1 inh)
C/C(=N/Nc1nc(C)cc(-c2ccccc2)n1)c1ccco1	none
O=C1C(Cl)=C(NCCCO)C(=O)c2ccccc21	none
C/C(=N\Nc1nc(C)cc(-c2ccccc2)n1)c1ccc(O)cc1	ALR H2O2 inh 96
O=C(NC1CCCCC1)C(c1ccccc1)N1CCc2ccccc21 (stereo unspecified)	ALR H2O2 inh 98
NNC(=O)CSc1ncc(-c2ccccc2)[nH]1	none
COc1ccc(C(=O)Nc2ccccc2C(=O)NC2CC2)c(OC)c1OC	none (no result: PHOSPHO1 inh, ALR H2O2 inh, M18AAP inhibitor)
CN1/C(=C\C=C(/C#N)C(=O)Nc2ccccc2F)C(C)(C)c2ccccc21	none
O=C(C1=C(O)C(=O)N(CCN2CCOCC2)C1c1ccc(Cl)cc1)c1cc2ccccc2o1 (stereo unspecified)	none
COc1cc(-c2nc3cnccn3c2Nc2c(C)cccc2C)ccc1O	ALR H2O2 inh 98
COc1ccccc1CCN=C(N)NS(=O)(=O)c1ccc(C)cc1	none
O=C(Oc1coc(CSc2nnc(NC(=O)C3CC3)s2)cc1=O)c1c(F)cccc1F	ALR H2O2 inh 97
O=C(NNc1c2ccccc2nc2ccccc12)c1ccccc1O	ALR H2O2 inh 98.8
Cc1ccc(SCC(=O)N/N=C/c2ccco2)cc1	none
CCCCNC(=O)N1CCN(c2ccnc3cc(Cl)ccc23)CC1	none (no result: PHOSPHO1 inh)
O=C(CCSCCC(=O)NN=Cc1ccc(F)cc1)NN=Cc1ccc(F)cc1	none (no result: PHOSPHO1 inh, ALR H2O2 inh, M18AAP inhibitor)
O=C(COC(=O)CCc1nc2ccccc2c(=O)[nH]1)Nc1ccc2c(c1)OCO2	Cardio protect 52 (no result: ALR H2O2 inh)
CCNc1nnc(SCC(=O)NC2CCCCCC2)s1	none (no result: PHOSPHO1 inh, ALR H2O2 inh, M18AAP inhibitor)
COc1ccccc1N1CC(C(=O)Nc2nnc(SCc3cccnc3)s2)CC1=O (stereo unspecified)	ALR H2O2 inh 88
COC(=O)c1ccc2c(=O)[nH]c(COC(=O)c3[nH]c(C)c(C(C)=O)c3C)nc2c1	Cardio protect 72 (no result: PHOSPHO1 inh, M18AAP inhibitor)
C/C(=N\NC(=O)c1cc(-c2cccnc2)nc2ccccc12)c1ccccc1O	Cardio protect 60
COc1ccc(NC2CCCN(C(=O)c3cc(C)nc4cc(F)ccc34)C2)cc1 (stereo unspecified)	ALR H2O2 inh 99
CN(C)c1ccc(C(=O)NNC(=O)C23CC4CC(CC(C4)C2)C3)cc1	none (no result: PHOSPHO1 inh, M18AAP inhibitor)
NS(=O)(=O)c1ccc(CNc2nc(-c3cccnc3)nc3ccccc23)cc1	none
O=C1NN(c2ccccc2)C(=O)/C1=C\c1cccc(OC(=O)c2cccs2)c1	ALR H2O2 inh 89
Cc1cc2c(NC3CCCCC3)ncnc2s1	none
Cc1ccc(S(=O)(=O)/N=C2\C=C(Nc3ccc(O)cc3)C(=O)c3ccccc32)cc1	PfGluPho inh 111 (no result: PHOSPHO1 inh, M18AAP inhibitor)
c1ccc(Cn2nnnc2C(c2cccnc2)N2CCN(c3ccccc3)CC2)cc1 (stereo unspecified)	ALR H2O2 inh 98
O=C(O)c1cccc(NC(=S)NC(=O)c2cccc(OCc3ccccc3)c2)c1	ALR H2O2 inh 98 (no result: PHOSPHO1 inh)
Cc1[nH]c2ccccc2c1/C=N/NC(=O)c1cc(-c2ccccc2)n[nH]1	Cardio protect 55 (no result: ALR H2O2 inh)
CC1=NNC(=O)C1CC(=O)N/N=C/C=C/c1ccccc1 (stereo unspecified)	none
C/C(=N\NC(=O)c1ccncc1)c1ccc(N2CCOCC2)cc1	none (no result: PHOSPHO1 inh, M18AAP inhibitor)
Cc1ccc(-c2cc(-c3ccc(F)cc3)c(C#N)c(N)n2)o1	none
c1ccc2c(c1)CC(N1CCCCC1)c1ccccc1N2 (stereo unspecified)	ALR H2O2 inh 84.8
O=C(Nc1ccnn1C1CCN(C(=O)Cc2ccccc2F)CC1)C1CC1	none
COc1ccc(O)c(CN2CCC(n3nccc3NC(=O)c3ccccc3Cl)CC2)c1	none
Cc1ccc(COc2ccsc2-c2n[nH]c(=S)n2C)cc1	PHOSPHO1 inh 107
COc1cccc(NC(=S)NNC(=O)C(C)n2nc(C)c([N+](=O)[O-])c2C)c1 (stereo unspecified)	ALR H2O2 inh 84
CCCCn1c(N)c(-c2nc3ccccc3s2)c2c([N+](=O)[O-])nn(C)c(=O)c21	none
Cc1ccc(-n2c(-c3cc(-c4ccco4)[nH]n3)n[nH]c2=S)c(Br)c1	none
Cc1cc(C=O)c(C)n1-c1cc(C(F)(F)F)ccc1N1CCOCC1	Cardio protect 138
O=C(Nc1sc2c(c1C(=O)O)CCC2)c1cccs1	none
Cc1cccc2cc3c(N)c(C#N)sc3nc12	PHOSPHO1 inh 64
C=CCn1c(CCSCc2ccccc2)n[nH]c1=S	ALR H2O2 inh 94

High-throughput results: PubChem, several laboratories
